High-throughput results (PubChem)
RORgamma inh – qHTS for inhibitors of ROR gamma transcriptional activity; Drosophila S2 Gal4-RORgamma UAS-luciferase reporter, 20 h; Potency, µM (titrated, usually from 53.6 µM), for the others: top-dose activity change, negative = inhibition, hits mostly inhibitors; actives 5.4% (n = 310,000); Nuclear receptor ROR-gamma (Mus musculus), P51450; note: % is set by controls: 0 for no effect and ±100 for the full control effect; nearly all actives have a fitted effect of over 60% in size
Target sequence (P51450 whole entry, looked up, the tested form may be a part): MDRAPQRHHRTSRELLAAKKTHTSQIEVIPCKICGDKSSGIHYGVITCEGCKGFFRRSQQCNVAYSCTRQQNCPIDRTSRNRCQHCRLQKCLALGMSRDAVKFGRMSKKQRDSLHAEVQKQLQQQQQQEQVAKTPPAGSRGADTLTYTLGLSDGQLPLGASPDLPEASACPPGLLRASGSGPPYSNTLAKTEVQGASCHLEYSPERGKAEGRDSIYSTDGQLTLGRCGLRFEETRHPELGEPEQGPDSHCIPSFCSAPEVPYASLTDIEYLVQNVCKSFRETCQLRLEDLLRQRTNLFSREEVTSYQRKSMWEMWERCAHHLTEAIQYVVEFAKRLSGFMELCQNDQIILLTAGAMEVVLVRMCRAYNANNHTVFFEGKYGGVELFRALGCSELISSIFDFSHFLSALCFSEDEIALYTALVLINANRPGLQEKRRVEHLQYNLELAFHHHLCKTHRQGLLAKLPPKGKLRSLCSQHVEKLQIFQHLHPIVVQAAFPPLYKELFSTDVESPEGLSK
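Stably transfected Drosophila Schneider cells are the test system, with ROR gamma fused to Gal4 and luciferase under UAS control; luminescence is read after 20 hr of 700 uM copper sulfate induction at ambient temperature.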
TGFb SMAD3 inh – qHTS for Inhibitors of TGF-b; actives 1.2% (n = 410,000); HepG2 CAGA-GFP TGF-b/SMAD3 reporter, GFP fluorescence, 18 h; TGF-beta stimulated, 500 pg/mL final; Potency, µM (top dose mostly 46.1 µM), inactives show top-dose activity, negative = inhibition, most hits filed as inhibitors; note: % is set by controls: 0 for no effect and ±100 for the full control effect; nearly all actives have a fitted effect of over 65% in size
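Inhibition was scored as loss of TGF-beta-induced (500 pg/mL final, 18 hours, 37 degrees C) GFP in HEPG2 cells carrying a CAGA-GFP reporter, in DMEM with 1% FBS. Well GFP was summed per cell; Activity was normalised to unstimulated and stimulated DMSO wells, then concentration-response fitting.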
S2 tox – Viability Counterscreen for Primary qHTS for Inhibitors of ATXN expression; S2 cells (HEK-293 line with an ATXN2-luciferase reporter) viability, CellTiter-Fluor protease fluorescence, 24 h; Potency, µM (titrated, usually from 56.7 µM), actives largely listed as cytotoxic; actives 0.49% (n = 400,000); AID 651635, 2014; note: nearly all actives have a fitted effect of over 40% in size
VP16 counter – VP16 counterscreen qHTS for inhibitors of ROR gamma transcriptional activity. actives 3.5% (n = 310,000). Drosophila S2 Gal4-VP16 UAS-luciferase, luminescence, 20 h. AID 2546, 2010. Potency, µM (highest dose often 53.6 µM), without a hit: top-dose activity, negative = inhibition, most hits filed as inhibitors;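 note: Gal4-VP16 expression switched on by copper sulfate through the metallothionein promoter; % is set by controls: 0 for no effect and ±100 for the full control effect; nearly all actives have a fitted effect of over 50% in size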
ATXN2 expr inh – Primary qHTS for Inhibitors of ATXN expression; HEK-293 ATXN2-luciferase reporter, luminescence, 24 h; Potency, µM (highest dose often 57 µM), inactives show at the highest dose activity change, negative = inhibition, most hits filed as inhibitors; actives 0.72% (n = 360,000); AID 1745845, 2022; note: % is set by controls: 0 for no effect and ±100 for the full control effect; nearly all actives have a fitted effect of over 55% in size
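qHTS (up to 57 uM final) was run with 24 h compound exposure of reporter cells at 37 °C. Each well was multiplexed: SteadyGlo luminescence measured ATXN2-luciferase expression after a fluorogenic Gly-Phe-AFC viability readout (25 uM final).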
HepG2 tox – qHTS for Inhibitors of TGF-b: Cytotox Counterscreen | actives 0.76% (n = 410,000) | HepG2 CAGA-GFP viability, ATP luminescence, 18 h | Potency, µM (titrated, usually from 46.1 µM), for the others: at the highest dose activity change, negative = cytotoxicity, usual class: cytotoxic
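HepG2 CAGA-GFP cells (1000/well, DMEM with 1% FBS) received compound, then TGF-beta at 500 pg/mL final, and were incubated 18 hours at 37 degrees C. Viability was read by CellTiter-Glo luminescence. Media-only wells were set as complete cell-killing and DMSO as no toxicity.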
* marks the source's active call; other numbers are inactive results. This is a sample that favours compounds with a hit; in the whole collection about 6.3% have one here. Calls come from the whole dose curve; as a rule, active = well fitted curve in the direction sought with a large enough effect; inconclusive = small, poorly fitted or top-dose-only effect, or another doubt; inactive = no such curve, though single readings can be large; an effect the other way counts as inactive or inconclusive. Potency is the fitted concentration of half-maximal effect.

How did COc1cc2c(cc1OC)C(c1ccc(-c3cc(Cl)ccc3Cl)o1)=NCC2 do in these assays?
RORgamma inh: 0.5%; TGFb SMAD3 inh: -0.3%; S2 tox: inconclusive; VP16 counter: -0.6%; ATXN2 expr inh: inconclusive; HepG2 tox: -31.8%

Results for CC(O)(c1ccc(Cl)cc1)c1ccc(Cl)cc1 ?
RORgamma inh: -5.0%; VP16 counter: inconclusive

What do the screens show for `COc1ccc(C(=O)Nc2ccccc2C(=O)N/N=C/c2ccccn2)cc1OC`?
RORgamma inh: 1.26µM*; TGFb SMAD3 inh: inconclusive; S2 tox: inactive; VP16 counter: 3.16µM*; ATXN2 expr inh: 28.2µM*; HepG2 tox: -18.0%

How did NC[C@H]1O[C@H](O[C@@H]2[C@@H](O)[C@@H](O[C@H]3O[C@H](CO)[C@@H](O)[C@H](N)[C@@H]3O)[C@H](N)C[C@@H]2N)[C@H](O)[C@@H](O)[C@H]1O do in these assays?
ATXN2 expr inh: -0.2%

What do the screens show for `Cc1c(C(=O)NCC2CCCN(C)C2)cnn1-c1ncc2c(n1)-c1ccccc1CCC2` (stereo not drawn)?
S2 tox: inactive

Results for Cc1cc(NC(=O)CSCc2nc(-c3cccc(F)c3)oc2C)no1 ?
RORgamma inh: 0.8%; TGFb SMAD3 inh: -11.0%; S2 tox: inactive; VP16 counter: -21.3%; ATXN2 expr inh: 1.2%; HepG2 tox: -13.5%

What do the screens show for `COC(=O)c1c(OCC2CCCN(C)C2)cc(=O)n2c1CCN(Cc1ccc(OC)c(O)c1)CC2` (stereo not drawn)?
S2 tox: inactive

Results for CC(C)(C)n1ncc2c(=O)n(Cc3ccc(F)cc3F)cnc21 ?
TGFb SMAD3 inh: 5.2%; HepG2 tox: -23.9%

How did Cc1c(C(=O)N(C)Cc2nccs2)sc2ncnc(NCC3CCCO3)c12 (stereo not drawn) do in these assays?
S2 tox: inactive

What do the screens show for `Cc1ccccc1NC(=S)N1CCN(c2ccccc2C)CC1`?
RORgamma inh: 2.82µM*; TGFb SMAD3 inh: -5.4%; S2 tox: inactive; VP16 counter: 5.62µM*; ATXN2 expr inh: 2.3%; HepG2 tox: -2.0%

Results for COc1ccccc1C1CN(Cc2c(C)nc3sccn23)Cc2ccccc2O1 (stereo not drawn) ?
S2 tox: inactive

What do the screens show for `CSc1nnc(CNC(=O)c2cccc3ccccc23)n1-c1ccccc1C`?
S2 tox: inactive

How did O=C(CC1C(=O)NCCN1Cc1ccc(-c2ccccc2)cc1)NCCOc1cccnc1 (stereo not drawn) do in these assays?
RORgamma inh: 2.8%; TGFb SMAD3 inh: -13.6%; S2 tox: inactive; VP16 counter: 20µM*; HepG2 tox: -18.2%

How did CC(C)OC(=O)c1cccc(C(=O)OCc2ccco2)n1 do in these assays?
RORgamma inh: -22.8%; TGFb SMAD3 inh: -12.7%; S2 tox: inactive; VP16 counter: inconclusive; ATXN2 expr inh: -3.5%; HepG2 tox: 7.08µM*

How did Cc1cc(C)n(-c2nc(NC(C)(C)C)nc(NC(C)(C)C)n2)n1 do in these assays?
RORgamma inh: 2µM*; TGFb SMAD3 inh: 21.5%; S2 tox: inactive; VP16 counter: inconclusive; ATXN2 expr inh: -12.7%; HepG2 tox: 1.4%

How did Cc1ccc(NC(=S)Nc2ccc3nc(-c4ccccn4)c(-c4ccccn4)nc3c2)cc1C do in these assays?
RORgamma inh: 14.1µM*; TGFb SMAD3 inh: -6.0%; S2 tox: inactive; VP16 counter: inconclusive; ATXN2 expr inh: -8.7%; HepG2 tox: 5.3%

How did COc1ccc(N2CCN(C(=O)c3ccc4c(c3)[nH]c(=S)n3c5ccccc5nc43)CC2)cc1 do in these assays?
RORgamma inh: -25.7%; VP16 counter: 1.1%

Results for OC(CNCCC1C=Nc2ccccc21)Cn1c2ccc(Cl)cc2c2cc(Cl)ccc21 (stereo not drawn) ?
RORgamma inh: inconclusive; TGFb SMAD3 inh: inconclusive; VP16 counter: 12.6µM*; ATXN2 expr inh: 31.6µM*; HepG2 tox: -95.5%

What do the screens show for `COc1ccccc1-c1ccc2c(c1)C(C)(Cc1ccc(Cl)c(Cl)c1)C(=O)N2` (stereo not drawn)?
TGFb SMAD3 inh: 14.1µM*; S2 tox: inconclusive; ATXN2 expr inh: inconclusive; HepG2 tox: -100.8%

Results for Cc1cc2nc(-c3ccccc3Br)n(/C=C(\c3ccccc3)n3c(=O)[nH]c4ccccc43)c2cc1C ?
TGFb SMAD3 inh: inconclusive; S2 tox: inconclusive; ATXN2 expr inh: inconclusive; HepG2 tox: -19.2%

How did Clc1c(CSc2nc3ccccc3o2)nc2ccccn12 do in these assays?
RORgamma inh: inconclusive; TGFb SMAD3 inh: -2.7%; S2 tox: inactive; VP16 counter: 7.08µM*; HepG2 tox: -37.8%

What do the screens show for `CCOC(=O)c1c(C)[nH]c(CCC(=O)NCc2ccccc2C)c1C`?
TGFb SMAD3 inh: 0.0%; HepG2 tox: -9.3%

What do the screens show for `O=C(NC1=C(NC2CCS(=O)(=O)C2)C(=O)c2ccccc2C1=O)c1ccccc1` (stereo not drawn)?
RORgamma inh: 12.6µM*; TGFb SMAD3 inh: inconclusive; S2 tox: 29.9µM*; VP16 counter: inconclusive; ATXN2 expr inh: inconclusive; HepG2 tox: -117.4%

Results for Cc1ccc(-c2csc(NC(=S)NC(=O)c3cccs3)n2)cc1 ?
RORgamma inh: 2µM*; TGFb SMAD3 inh: 7.0%; S2 tox: inactive; VP16 counter: -0.2%; ATXN2 expr inh: 10.0%; HepG2 tox: -4.8%

Results for CCCCCc1cc(=O)oc2c(C(CCN3CCCCC3)c3ccc4c(c3)OCO4)c(OC)cc(OC)c12 (stereo not drawn) ?
RORgamma inh: -32.3%; TGFb SMAD3 inh: 17.8µM*; S2 tox: 17.8µM*; VP16 counter: -12.1%; ATXN2 expr inh: 31.6µM*; HepG2 tox: -93.1%

Results for O=C(Cn1ncc2ccsc2c1=O)N1CCN(c2ccc(F)cc2)CC1 ?
TGFb SMAD3 inh: 3.6%; S2 tox: inactive; ATXN2 expr inh: -5.3%; HepG2 tox: -19.4%

How did CCOC(=O)c1ccc(NC(=O)CCCn2c(=O)c3cccn3c3cccnc32)cc1 do in these assays?
TGFb SMAD3 inh: -19.8%; HepG2 tox: -31.8%

Results for CCN(CC)CCCNc1nc2ccccc2c2[nH]c3ccc(OC)cc3c12 ?
TGFb SMAD3 inh: inconclusive; S2 tox: 5.97µM*; ATXN2 expr inh: inconclusive; HepG2 tox: -112.1%
